HepG2 tox = HepG2 cytotoxicity, counter-screen for TGF-b inhibitors; HepG2 CAGA-GFP viability, ATP luminescence, 18 h; Potency, µM (top dose mostly 46.1 µM), for inactives: at the highest dose activity change, negative = cytotoxicity, hits mostly cytotoxic; hit rate 0.76% among 410,000; note: potency is the fitted concentration of half-maximal effect
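CellTiter-Glo luminescence gave cytotoxicity after 18 hours at 37 degrees C. The cells were HepG2 CAGA-GFP in 1% FBS DMEM, stimulated with 500 pg/mL TGF-beta after compound addition. %Activity was normalised to no-cell wells (complete cell-killing) and DMSO (no toxicity), and curves were fitted and classified.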
IL-1B inflam inh = inflammasome signaling inhibition, IL-1 beta readout. THP-1 LPS/ATP IL-1B secretion, AlphaLISA, 16 h; stronger effect = lower value. activity change, % at 57.5 µM. hit rate 4.7% among 360,000. AID 743279; in the data active = activity change below about -50%; inconclusive = mostly about -30% to -49%; note: % is set by controls: 0 for no effect and ±100 for the full control effect
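THP-1 cells pretreated 1 hr with compounds (up to 57.5 uM final), then stimulated with LPS (250 ng/mL final) plus ATP (1.25 mM final); secreted IL-1B measured by AlphaLISA after 16 hr, decreased signal indicating inhibition.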
TGFb SMAD3 inh = blocks TGF-b signaling. HepG2 CAGA-GFP TGF-b/SMAD3 reporter, GFP fluorescence, 18 h; TGF-beta stimulated, 500 pg/mL final. Potency, µM (highest dose often 46.1 µM), inactives show at the highest dose activity, negative = inhibition, actives largely listed as inhibitors. hit rate 1.2% among 410,000. AID 588855; note: potency is the fitted concentration of half-maximal effect; % is set by controls: 0 for no effect and ±100 for the full control effect; nearly all actives have a fitted effect of over 65% in size
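GFP signal (ex488/em500-530) from TGF-beta-stimulated HEPG2 CAGA-GFP cells, 500 pg/mL final, 18 h at 37 degrees C in DMEM plus 1% FBS, normalized to unstimulated and DMSO-stimulated controls.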
S-ASM inh = blocks human secretory acid sphingomyelinase; placental ASM, HMU-PC fluorogenic substrate, 60 min; P17405; Potency, µM (doses to about 57.5 µM), for the others: at the top dose activity change, negative = inhibition, hits mostly inhibitors; hit rate 0.006% among 340,000; note: potency is the fitted concentration of half-maximal effect
Target sequence (P17405 47-631 limits assumed): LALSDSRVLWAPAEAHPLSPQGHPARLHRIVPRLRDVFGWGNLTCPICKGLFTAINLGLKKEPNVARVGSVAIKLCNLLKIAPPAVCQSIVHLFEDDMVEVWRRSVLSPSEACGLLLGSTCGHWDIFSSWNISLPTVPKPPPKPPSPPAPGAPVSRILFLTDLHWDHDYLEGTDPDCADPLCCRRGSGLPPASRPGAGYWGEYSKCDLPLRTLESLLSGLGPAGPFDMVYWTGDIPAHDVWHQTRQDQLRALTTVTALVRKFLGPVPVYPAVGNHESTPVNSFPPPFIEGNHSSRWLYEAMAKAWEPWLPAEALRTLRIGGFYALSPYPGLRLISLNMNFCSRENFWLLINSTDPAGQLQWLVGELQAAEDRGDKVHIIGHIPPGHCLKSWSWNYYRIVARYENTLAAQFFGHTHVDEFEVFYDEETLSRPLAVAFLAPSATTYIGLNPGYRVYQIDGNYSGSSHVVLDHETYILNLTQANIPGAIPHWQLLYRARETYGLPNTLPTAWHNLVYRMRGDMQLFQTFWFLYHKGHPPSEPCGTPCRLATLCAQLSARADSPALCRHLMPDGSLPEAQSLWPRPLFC
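Steps: dispense placental human ASM, pin compound, wait 10 min at room temperature, add HMU-PC0 substrate at 9 uM final, incubate 60 min at 37 °C, add stop solution raising pH to 10, read fluorescence.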
DT40 TDP1 CPT = DT40-hTDP1 cell growth loss with CPT; AID 686979; chicken DT40 Tdp1-/-;hTDP1 cells + 20 nM CPT, ATP luminescence, 48 h; Potency, µM (top dose mostly 46.2 µM), for inactives: top-dose activity change, negative = growth inhibition, most hits filed as inhibitors; hit rate 12% among 420,000; note: potency is the fitted concentration of half-maximal effect; % is set by controls: 0 for no effect and ±100 for the full control effect; nearly all actives have a fitted effect of over 55% in size
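Chicken DT40 Tdp1-/- cells complemented with human TDP1, 400 cells/well, exposed to compounds plus 20 nM camptothecin for at least 48 h at 37 C; viability read as ATP content by CellTiter-Glo luminescence.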
TDP1 cell noCPT = qHTS for Inhibitors of human tyrosyl-DNA phosphodiesterase 1 (TDP1): qHTS in cells in absence of CPT. AID 686978, 2013. DT40 Tdp1-/- hTDP1 cells, no CPT, ATP luminescence, 48 h. hit rate 15% among 420,000. Potency, µM (titrated, usually from 46.2 µM), for inactives: at the top dose activity change, negative = growth inhibition, usual class: inhibitors; note: potency is the fitted concentration of half-maximal effect; % is set by controls: 0 for no effect and ±100 for the full control effect; nearly all actives have a fitted effect of over 55% in size
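Compound effects on proliferation are scored in DT40 Tdp1-/-;hTDP1 cells in the absence of CPT. ATP levels (CellTiter-Glo luminescence) are recorded after a ≥48 hr, 37 °C incubation.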
* marks the source's active call; other numbers are inactive results; i = inactive; ? = inconclusive; . = no result shown. Compounds with a hit are over-represented: about 19% of the library has one in this group of screens. Unless noted, calls come from the whole dose curve; as a rule, active = well fitted curve in the direction sought with a large enough effect; inconclusive = small, poorly fitted or top-dose-only effect, or another doubt; inactive = no such curve, though single readings can be large; an effect the other way counts as inactive or inconclusive.

SMILES	HepG2 tox	IL-1B inflam inh	TGFb SMAD3 inh	S-ASM inh	DT40 TDP1 CPT	TDP1 cell noCPT
O=c1c2oc3ccccc3c2n(Cc2ccccc2Cl)c(=O)n1Cc1ccc2c(c1)OCO2	-9%	.	2%	.	-2%	?
OCC1(CCOc2ccccc2)CCN(Cc2ccc3cccc(F)c3n2)CC1	-36%	?	21%	7%	-6%	?
CC(C)(C)NC(=O)CSc1ncnc2c1nnn2Cc1ccccc1Cl	-13%	-60*	?	-2%	?	?
O=C(/C=C/c1ccc([N+](=O)[O-])cc1)c1cccnc1	-62%	-14	?	3%	15µM*	?
COc1ccc(CCNC(=O)CSc2nc(=O)n3cccc(C)c3n2)cc1OC	-5%	-3	-16%	1%	-23%	-22%
CCc1nc(-n2[nH]c(=O)c3ccccc3c2=O)c2c3c(sc2n1)CCCC3	-4%	24	?	-2%	-7%	3%
CCOCCN1CCN(c2c3c(nc4cc(-c5ccc(F)cc5)nn24)CCC3)CC1	-2%	-7	8%	1%	?	16µM*
COC(=O)c1ccccc1NC(=O)c1cn(-c2ccc(C)c(C)c2)c(=O)c2ccccc12	-13%	0	0%	0%	?	23µM*
CC(C)(C)OC(=O)N(c1cccc2cccnc12)S(=O)(=O)c1ccccc1Br	-40%	.	4.5µM*	.	.	.
COc1ccccc1C(=O)Nc1ccc(OCc2cc(=O)n3ccsc3n2)cc1	2%	.	1%	.	-22%	-16%
CC(C)n1ncc2c(C(=O)N3CCN(S(=O)(=O)c4cccc(F)c4)CC3)cc(C3CC3)nc21	0%	22	-3%	.	-1%	14%
COc1cc(NC(=NS(=O)(=O)c2ccccc2)c2ccccc2)ncn1	2%	11	1%	-1%	?	-26%
COc1ccc([N+](=O)[O-])cc1C1NN=C(c2ccccc2O)S1 (stereo not given)	-28%	32	-1%	-2%	3.7µM*	3.3µM*
O=C(CSc1nnc(-c2ccc(C(F)(F)F)cn2)o1)Nc1ccccc1Cl	6%	-5	1%	5%	2%	-1%
O=C(CCOc1ccc(F)cc1)Nc1nccs1	-39%	-1	7%	-1%	2%	-1%
COc1ccc2occ(CC(=O)Nc3ccc(S(=O)(=O)Nc4nccc(C)n4)cc3)c2c1	-6%	.	-9%	.	-4%	7%
CC(=O)c1ccc(NC(=O)COC(=O)c2ccc(F)cc2F)cc1	2%	-3	-10%	1%	-3%	-10%
CC1CCC(NC(=O)C2CCN(S(=O)(=O)c3cccc4nonc34)CC2)CC1 (stereo not given)	-1%	8	-12%	-15%	7%	-7%
Cc1ccc(Nc2ncc(C(=O)Nc3ccc(F)cc3F)c3ccccc23)cc1Cl	-15%	.	?	.	16µM*	?
Cc1cc(Nc2nc3ccccc3nc2Cl)n(-c2ccc([N+](=O)[O-])cc2)n1	-29%	-87*	?	-3%	18µM*	13µM*
Cc1cc(=O)oc2ccc(OCC(=O)N(Cc3ccc(F)cc3)Cc3ccco3)cc12	-24%	-62*	-8%	0%	23µM*	?
CCOC(=O)Cc1nnc(Nc2ccc(C)cc2)c2ccccc12	-15%	-14	?	0%	-24%	?
COc1cccc(NC(=O)CSc2nc3n[nH]c(C)c3c(=N)n2-c2cccc(OC)c2)c1	16%	-51*	?	?	23µM*	21µM*
CCc1ccc(N2C(=O)CS(=O)(=O)C23C(=O)N(Cc2ccccc2F)c2ccccc23)cc1 (stereo not given)	-6%	.	11%	.	?	?
COc1ccc(-n2cc(CNC3CCC(O)CC3)c(-c3cccc(F)c3)n2)cc1 (stereo not given)	-9%	-28	-11%	-1%	21µM*	21µM*
SMILES	HepG2 tox	IL-1B inflam inh	TGFb SMAD3 inh	S-ASM inh	DT40 TDP1 CPT	TDP1 cell noCPT
O=c1oc2ccccc2c(NCc2ccc(Cl)cc2)c1[N+](=O)[O-]	-25%	-26	?	-10%	-3%	-4%
Cn1ccc2c(-c3ccc(C(N)=O)cc3)cc3c(c21)C1CCC3C1 (stereo not given)	-1%	-11	?	.	?	?
COc1ccc(C(c2nnnn2C2CCCC2)N2CCC(C)CC2)c(OC)c1 (stereo not given)	-3%	-11	9%	-1%	18µM*	21µM*
Cc1ccc(-c2cc(-c3ccc4c(c3)NC(=O)CO4)nc3c2COc2ccccc2-3)cc1	4%	.	13%	.	5.2µM*	4.1µM*
CCN(Cc1nc(-c2cccc(C)c2)no1)C(=O)c1ccc2c(c1)OCO2	-23%	-69*	-27%	8%	-5%	-6%
Brc1ccc(N=NNc2ccccc2)cc1	-19%	11	-14%	-3%	-24%	-29%
COc1ccc(NC2=C(NCCO)C(=O)c3ccccc3C2=O)cc1	-42%	11	-12%	-4%	12µM*	15µM*
COc1ccc(N2CC(C(=O)Nc3nc4ccc(OC)cc4s3)CC2=O)cc1 (stereo not given)	-23%	-5	4%	?	-3%	?
O=C1NC(N2CCOCC2)=N/C1=C/c1ccc2c(c1)OCO2	-15%	25	6%	173%	-12%	?
CC1CCN(CCOc2ccc(C(=O)c3ccccc3)cc2)CC1	-23%	-5	-26%	9%	16µM*	?
CCOC(=O)Cc1csc(NC(=O)Nc2cccc(Cl)c2)n1	-43%	0	?	-1%	?	?
CCOc1cc(CN2CCC(N3CCC(C(=O)NC4CC4)CC3)CC2)ccc1O	4%	?	-8%	.	?	?
COc1ccc(CCNC(=O)[C@H](CC(C)C)NC(=O)N2CCn3c2nc2ccccc23)cc1OC	-2%	-66*	?	3%	-64%	?
O=S1(=O)CC(N2CCSCC2)CN1Cc1cn(Cc2ccc(F)cc2)nn1 (stereo not given)	.	0	.	.	4%	-11%
COC1C=CC(CNC(=O)c2cc3c(=O)n4cccc(C)c4nc3n2C)(OC)O1 (stereo not given)	-12%	-11	3%	i	16µM*	-15%
CCC[C@H]1COCCS(=O)(=O)N1Cc1ccc(Br)cc1	-40%	.	?	.	?	11µM*
COc1cccc(/C=N/NC(=S)NCc2ccco2)c1OC	3%	-2	?	10%	?	?
Cc1cc(C)nc(/N=C(\N)Nc2ccc(-c3ccccc3)cc2)n1	-27%	.	?	-2%	7.3µM*	9.2µM*
